According to the supplement of paper PMC10849652:
About 7,900 targets were measured; listed, in parts, are those with a hit and a random draw of the rest. About 0.6% of all pairs of compound and target were hits. Values without a mark were called inactive.

compound: COC1=CC=C(C=C1)CN2C=CC3=C2C=C(C=C3)C(=O)NO; experiment: log2 fold change, soluble protein after heating vs DMSO (PISA); higher = thermal stabilisation; K562 cells, 10 uM, 30 min; active = over 0.2 and 3.5 SD of the protein, either way, in both replicates (recomputed)
Procedure, shortened: (§1)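 K562 cells at 2×10^6 cells/mL were treated with 10 μM compound for 30 min. Aliquots were heated for 3 min across 48°C-58°C, pooled, and extracted in PBS with 0.5% NP-40 at 4°C; soluble protein was the supernatant after 21,000xg for 90 min. Soluble protein was quantified by TMTpro 16plex LC-MS/MS with channel sums equalised, and reported as log2 fold change in thermal stability against DMSO controls, with values from duplicates.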

UniProt Q99805, sequence (Q99805 whole entry, looked up): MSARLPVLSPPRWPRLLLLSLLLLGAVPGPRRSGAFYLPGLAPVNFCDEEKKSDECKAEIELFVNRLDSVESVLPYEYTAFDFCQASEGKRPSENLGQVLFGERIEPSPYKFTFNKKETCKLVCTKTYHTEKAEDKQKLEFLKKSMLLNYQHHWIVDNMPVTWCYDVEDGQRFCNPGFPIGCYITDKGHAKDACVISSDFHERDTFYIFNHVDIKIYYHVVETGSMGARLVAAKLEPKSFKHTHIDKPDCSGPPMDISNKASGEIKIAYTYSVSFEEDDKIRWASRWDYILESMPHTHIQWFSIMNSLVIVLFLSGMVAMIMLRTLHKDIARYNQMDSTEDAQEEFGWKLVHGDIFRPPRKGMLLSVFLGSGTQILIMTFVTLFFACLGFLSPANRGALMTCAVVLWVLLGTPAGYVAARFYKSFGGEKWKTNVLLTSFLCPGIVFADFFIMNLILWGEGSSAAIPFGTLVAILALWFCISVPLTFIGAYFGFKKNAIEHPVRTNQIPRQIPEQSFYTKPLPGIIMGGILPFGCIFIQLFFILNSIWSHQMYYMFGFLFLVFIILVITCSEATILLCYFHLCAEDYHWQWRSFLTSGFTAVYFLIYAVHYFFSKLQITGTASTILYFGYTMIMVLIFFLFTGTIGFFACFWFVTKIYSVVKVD
UniProt Q9Y4R8, sequence (Q9Y4R8 whole entry, looked up): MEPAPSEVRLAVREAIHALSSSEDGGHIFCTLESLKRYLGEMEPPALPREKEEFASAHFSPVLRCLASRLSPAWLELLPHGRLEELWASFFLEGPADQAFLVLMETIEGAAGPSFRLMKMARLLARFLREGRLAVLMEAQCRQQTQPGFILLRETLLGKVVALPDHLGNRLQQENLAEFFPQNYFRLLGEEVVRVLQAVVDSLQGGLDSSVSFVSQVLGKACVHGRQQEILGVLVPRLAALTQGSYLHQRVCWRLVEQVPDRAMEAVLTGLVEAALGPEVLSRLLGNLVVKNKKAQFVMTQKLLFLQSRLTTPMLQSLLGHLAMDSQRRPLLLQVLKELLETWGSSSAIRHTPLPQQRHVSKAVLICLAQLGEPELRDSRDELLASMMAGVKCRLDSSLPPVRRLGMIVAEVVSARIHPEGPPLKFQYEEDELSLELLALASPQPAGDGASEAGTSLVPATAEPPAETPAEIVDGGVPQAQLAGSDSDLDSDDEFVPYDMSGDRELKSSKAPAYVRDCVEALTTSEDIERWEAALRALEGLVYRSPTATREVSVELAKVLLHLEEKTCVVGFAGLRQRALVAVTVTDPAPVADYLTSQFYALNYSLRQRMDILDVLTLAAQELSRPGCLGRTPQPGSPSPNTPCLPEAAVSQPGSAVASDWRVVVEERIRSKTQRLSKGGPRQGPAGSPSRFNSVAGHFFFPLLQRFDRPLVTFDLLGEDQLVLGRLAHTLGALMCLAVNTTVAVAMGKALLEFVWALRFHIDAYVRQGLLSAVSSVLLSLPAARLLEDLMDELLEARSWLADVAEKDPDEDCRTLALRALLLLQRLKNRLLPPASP
UniProt P63165, sequence (P63165 whole entry, looked up): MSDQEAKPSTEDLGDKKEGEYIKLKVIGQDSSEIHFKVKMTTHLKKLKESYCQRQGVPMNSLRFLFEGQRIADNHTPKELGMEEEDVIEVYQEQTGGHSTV
UniProt Q7L7X3, sequence (Q7L7X3 whole entry, looked up): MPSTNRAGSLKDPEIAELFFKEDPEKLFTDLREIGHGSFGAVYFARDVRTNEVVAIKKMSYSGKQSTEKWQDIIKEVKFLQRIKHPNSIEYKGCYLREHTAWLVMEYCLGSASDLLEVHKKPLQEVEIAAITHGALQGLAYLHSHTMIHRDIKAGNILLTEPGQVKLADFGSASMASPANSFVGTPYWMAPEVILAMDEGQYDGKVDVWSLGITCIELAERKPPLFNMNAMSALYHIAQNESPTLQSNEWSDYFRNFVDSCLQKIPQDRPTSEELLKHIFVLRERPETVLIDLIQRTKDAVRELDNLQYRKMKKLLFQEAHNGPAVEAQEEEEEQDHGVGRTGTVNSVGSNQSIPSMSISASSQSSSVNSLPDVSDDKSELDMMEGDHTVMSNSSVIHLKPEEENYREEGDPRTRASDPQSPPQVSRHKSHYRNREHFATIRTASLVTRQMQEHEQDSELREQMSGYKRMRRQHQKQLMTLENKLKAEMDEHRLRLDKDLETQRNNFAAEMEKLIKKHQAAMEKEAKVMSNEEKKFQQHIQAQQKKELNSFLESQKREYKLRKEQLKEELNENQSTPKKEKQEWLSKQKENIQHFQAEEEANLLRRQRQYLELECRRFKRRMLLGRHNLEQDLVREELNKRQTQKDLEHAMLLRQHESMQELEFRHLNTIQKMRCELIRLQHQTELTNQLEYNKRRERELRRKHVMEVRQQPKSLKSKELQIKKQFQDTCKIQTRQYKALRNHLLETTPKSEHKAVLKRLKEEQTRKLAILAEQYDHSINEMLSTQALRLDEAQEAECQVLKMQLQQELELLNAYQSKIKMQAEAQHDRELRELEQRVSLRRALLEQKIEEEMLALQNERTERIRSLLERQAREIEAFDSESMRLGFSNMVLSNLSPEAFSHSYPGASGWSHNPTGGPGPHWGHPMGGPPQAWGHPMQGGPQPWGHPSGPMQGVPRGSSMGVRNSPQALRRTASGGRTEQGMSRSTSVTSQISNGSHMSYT
UniProt P30626, sequence (P30626 whole entry, looked up): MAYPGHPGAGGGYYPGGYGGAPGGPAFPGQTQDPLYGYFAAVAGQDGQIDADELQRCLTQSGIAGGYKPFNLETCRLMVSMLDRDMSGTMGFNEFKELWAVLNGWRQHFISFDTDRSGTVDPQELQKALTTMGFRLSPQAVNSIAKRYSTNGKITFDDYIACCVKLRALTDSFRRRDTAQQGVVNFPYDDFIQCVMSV
UniProt Q96BW9, sequence (Q96BW9 whole entry, looked up): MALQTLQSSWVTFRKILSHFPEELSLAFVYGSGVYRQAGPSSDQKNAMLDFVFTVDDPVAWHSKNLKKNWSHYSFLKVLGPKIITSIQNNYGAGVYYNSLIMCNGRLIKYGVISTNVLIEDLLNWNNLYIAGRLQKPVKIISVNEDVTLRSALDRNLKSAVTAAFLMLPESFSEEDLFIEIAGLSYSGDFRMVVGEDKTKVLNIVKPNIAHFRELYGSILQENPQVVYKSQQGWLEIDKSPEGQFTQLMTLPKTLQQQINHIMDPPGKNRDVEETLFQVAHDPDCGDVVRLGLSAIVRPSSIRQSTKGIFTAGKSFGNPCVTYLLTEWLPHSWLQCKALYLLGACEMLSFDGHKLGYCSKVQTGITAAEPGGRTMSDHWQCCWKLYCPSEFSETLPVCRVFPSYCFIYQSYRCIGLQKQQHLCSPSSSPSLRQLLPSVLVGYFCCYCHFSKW
UniProt P36897, sequence (P36897 whole entry, looked up): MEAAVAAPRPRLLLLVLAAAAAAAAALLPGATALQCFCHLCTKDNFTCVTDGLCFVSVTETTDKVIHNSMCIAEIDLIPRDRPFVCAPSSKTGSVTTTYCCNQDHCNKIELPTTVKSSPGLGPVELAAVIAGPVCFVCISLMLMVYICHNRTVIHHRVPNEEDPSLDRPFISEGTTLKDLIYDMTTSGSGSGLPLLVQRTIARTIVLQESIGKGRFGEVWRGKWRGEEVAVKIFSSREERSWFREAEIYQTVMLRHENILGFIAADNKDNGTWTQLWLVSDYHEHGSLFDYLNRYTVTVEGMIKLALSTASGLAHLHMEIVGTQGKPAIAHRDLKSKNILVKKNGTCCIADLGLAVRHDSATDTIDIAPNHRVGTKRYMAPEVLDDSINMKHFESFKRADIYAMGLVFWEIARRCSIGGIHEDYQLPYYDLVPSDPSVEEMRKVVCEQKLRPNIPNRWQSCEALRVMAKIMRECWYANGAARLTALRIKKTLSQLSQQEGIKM
UniProt Q8WVK2, sequence (Q8WVK2 whole entry, looked up): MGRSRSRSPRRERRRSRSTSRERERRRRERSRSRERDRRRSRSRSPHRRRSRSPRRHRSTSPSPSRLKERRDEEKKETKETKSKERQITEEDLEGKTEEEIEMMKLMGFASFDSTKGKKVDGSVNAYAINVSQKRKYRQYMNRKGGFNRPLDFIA
UniProt Q9NYB0, sequence (Q9NYB0 whole entry, looked up): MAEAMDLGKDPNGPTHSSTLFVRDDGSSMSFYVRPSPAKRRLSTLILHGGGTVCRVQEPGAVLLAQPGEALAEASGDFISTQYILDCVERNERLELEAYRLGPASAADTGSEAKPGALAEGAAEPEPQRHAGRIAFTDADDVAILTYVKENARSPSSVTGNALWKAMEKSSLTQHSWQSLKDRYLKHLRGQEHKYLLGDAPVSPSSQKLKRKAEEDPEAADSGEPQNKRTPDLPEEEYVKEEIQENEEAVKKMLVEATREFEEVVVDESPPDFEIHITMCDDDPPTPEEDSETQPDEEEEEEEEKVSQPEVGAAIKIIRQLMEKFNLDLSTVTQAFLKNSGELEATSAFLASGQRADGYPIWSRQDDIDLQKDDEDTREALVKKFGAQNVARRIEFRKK
UniProt O14975, sequence (O14975 whole entry, looked up): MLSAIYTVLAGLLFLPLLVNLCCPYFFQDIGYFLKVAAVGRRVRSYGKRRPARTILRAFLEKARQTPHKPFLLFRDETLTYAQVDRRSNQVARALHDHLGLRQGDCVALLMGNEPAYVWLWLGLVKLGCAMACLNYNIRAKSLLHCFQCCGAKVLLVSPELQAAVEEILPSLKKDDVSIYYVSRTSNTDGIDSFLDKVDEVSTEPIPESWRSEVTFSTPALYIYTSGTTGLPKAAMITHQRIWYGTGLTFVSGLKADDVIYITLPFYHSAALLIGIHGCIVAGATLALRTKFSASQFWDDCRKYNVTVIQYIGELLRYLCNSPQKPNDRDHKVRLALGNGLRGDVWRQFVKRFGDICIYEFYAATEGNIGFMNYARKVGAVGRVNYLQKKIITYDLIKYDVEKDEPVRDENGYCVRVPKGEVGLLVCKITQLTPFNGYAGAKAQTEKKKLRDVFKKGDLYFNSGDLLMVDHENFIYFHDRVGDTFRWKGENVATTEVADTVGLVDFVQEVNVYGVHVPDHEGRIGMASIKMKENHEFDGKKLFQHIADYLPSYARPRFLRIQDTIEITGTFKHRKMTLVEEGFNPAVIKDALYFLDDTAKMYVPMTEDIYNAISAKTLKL

| Target | log2 fold change |
| --- | --- |
| TERF2IP (UniProt Q9NYB0) | -0.034 |
| TGFBR1 isoform 2 (UniProt P36897) | 0.004 |
| SLC25A39 (UniProt Q9BZJ4) | -0.069 |
| SLC27A2 (UniProt O14975) | 0.089 |
| STAT5B (UniProt P51692) | 0.13 |
| TBC1D15 isoform 3 (UniProt Q8TC07) | -0.063 |
| TELO2 (UniProt Q9Y4R8) | -0.026 |
| SQSTM1 (UniProt Q13501) | 0.047 |
| TBC1D5 isoform 2 (UniProt Q92609) | 0.048 |
| SRI (UniProt P30626) | -0.015 |
| STAT3 (UniProt P40763) | 0.063 |
| SRPRA (UniProt P08240) | 0.008 |
| TAOK1 (UniProt Q7L7X3) | -0.046 |
| STK26 (UniProt Q9P289) | 0.018 |
| STK4 (UniProt Q13043) | -0.031 |
| STXBP2 isoform 3 (UniProt Q15833) | 0.021 |
| SRPRB (UniProt Q9Y5M8) | 0.133 |
| TIMM29 (UniProt Q9BSF4) | -0.141 |
| SPG11 (UniProt Q96JI7) | -0.232 |

| Target | log2 fold change |
| --- | --- |
| SLC25A36 (UniProt Q96CQ1) | 0.006 |
| SLC25A42 (UniProt Q86VD7) | 0.241 (active) |
| TAMM41 isoform 3 (UniProt Q96BW9) | -0.027 |
| SRSF4 (UniProt Q08170) | -0.085 |
| SNRNP27 (UniProt Q8WVK2) | -0.075 |
| TJP2 isoform 7 (UniProt Q9UDY2) | 0.019 |
| STEAP3 isoform 2 (UniProt Q658P3) | -0.028 |
| SP100 isoform 4 (UniProt P23497) | 0.05 |
| SPG21 (UniProt Q9NZD8) | -0.026 |
| TIMM44 (UniProt O43615) | 0 |
| TBC1D23 (UniProt Q9NUY8) | 0.07 |
| SPAG9 (UniProt O60271) | 0.005 |
| SNRPB2 (UniProt P08579) | -0.018 |
| SNX6 (UniProt Q9UNH7) | -0.036 |
| STK25 (UniProt O00506) | -0.06 |
| TJP1 (UniProt Q07157) | 0.02 |
| STK11IP (UniProt Q8N1F8) | -0.029 |
| SUMO1 (UniProt P63165) | -0.363 |
| TM9SF2 (UniProt Q99805) | -0.06 |

compound: CON(C)C(=O)N1N=C(c2cc(F)ccc2F)S[C@@]1(CCCN)c1ccccc1 [filanesib]; experiment: as above
Procedure, shortened: as §1

| Target | log2 fold change |
| --- | --- |
| TERF2IP (UniProt Q9NYB0) | 0.052 |
| TGFBR1 isoform 2 (UniProt P36897) | -0.001 |
| SLC25A39 (UniProt Q9BZJ4) | -0.255 |
| SLC27A2 (UniProt O14975) | -0.033 |
| STAT5B (UniProt P51692) | -0.036 |
| TBC1D15 isoform 3 (UniProt Q8TC07) | 0 |
| TELO2 (UniProt Q9Y4R8) | 0.113 |
| SQSTM1 (UniProt Q13501) | 0.011 |
| TBC1D5 isoform 2 (UniProt Q92609) | -0.01 |
| SRI (UniProt P30626) | 0.053 |
| STAT3 (UniProt P40763) | -0.031 |
| SRPRA (UniProt P08240) | -0.022 |
| TAOK1 (UniProt Q7L7X3) | 0.054 |
| STK26 (UniProt Q9P289) | -0.147 |
| STK4 (UniProt Q13043) | -0.034 |
| STXBP2 isoform 3 (UniProt Q15833) | 0.001 |
| SRPRB (UniProt Q9Y5M8) | -0.076 |
| TIMM29 (UniProt Q9BSF4) | 0.041 |
| SPG11 (UniProt Q96JI7) | 0.158 |

| Target | log2 fold change |
| --- | --- |
| SLC25A36 (UniProt Q96CQ1) | -0.069 |
| SLC25A42 (UniProt Q86VD7) | -0.011 |
| TAMM41 isoform 3 (UniProt Q96BW9) | -0.09 |
| SRSF4 (UniProt Q08170) | 0.234 |
| SNRNP27 (UniProt Q8WVK2) | 0.03 |
| TJP2 isoform 7 (UniProt Q9UDY2) | 0.093 |
| STEAP3 isoform 2 (UniProt Q658P3) | -0.014 |
| SP100 isoform 4 (UniProt P23497) | 0 |
| SPG21 (UniProt Q9NZD8) | 0 |
| TIMM44 (UniProt O43615) | -0.229 |
| TBC1D23 (UniProt Q9NUY8) | -0.184 |
| SPAG9 (UniProt O60271) | -0.041 |
| SNRPB2 (UniProt P08579) | 0.057 |
| SNX6 (UniProt Q9UNH7) | -0.187 |
| STK25 (UniProt O00506) | -0.006 |
| TJP1 (UniProt Q07157) | 0.035 |
| STK11IP (UniProt Q8N1F8) | 0.042 |
| SUMO1 (UniProt P63165) | 0.102 |
| TM9SF2 (UniProt Q99805) | -0.073 |
